From PubChem
FLuc counter: firefly luciferase modulation, counter-screen for miR-21 project. P08659. purified FLuc, Km substrates, luminescence inhibition. Potency, µM (series often up to 57.5 µM), inactives show top-dose activity change, negative = inhibition, hits mostly inhibitors. actives 6.9% (n = 360,000). AID 588342;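 note: plate controls were vehicle for no effect and reference inhibitor for full effect; nearly all actives have a fitted effect of over 55% in size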
Target sequence (P08659 whole entry, looked up): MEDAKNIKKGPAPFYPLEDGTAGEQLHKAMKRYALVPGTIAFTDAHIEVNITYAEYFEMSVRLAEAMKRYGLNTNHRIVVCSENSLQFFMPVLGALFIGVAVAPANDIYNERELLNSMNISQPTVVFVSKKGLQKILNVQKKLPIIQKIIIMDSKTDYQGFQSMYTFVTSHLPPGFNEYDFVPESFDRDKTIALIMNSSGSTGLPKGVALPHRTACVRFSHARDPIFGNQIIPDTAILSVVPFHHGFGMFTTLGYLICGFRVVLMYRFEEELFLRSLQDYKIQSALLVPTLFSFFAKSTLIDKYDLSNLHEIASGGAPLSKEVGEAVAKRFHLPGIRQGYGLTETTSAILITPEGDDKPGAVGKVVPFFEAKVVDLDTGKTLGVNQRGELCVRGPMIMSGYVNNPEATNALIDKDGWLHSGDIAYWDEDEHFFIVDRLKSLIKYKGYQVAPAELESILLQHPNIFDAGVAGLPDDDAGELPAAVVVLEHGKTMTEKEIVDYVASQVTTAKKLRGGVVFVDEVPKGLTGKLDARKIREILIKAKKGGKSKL
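Purified P. pyralis luciferase, 10 nM final, with Km-level 10 uM D-luciferin and 10 uM ATP in 50 mM Tris acetate pH 7.5, 10 mM Mg acetate, 0.01% Tween-20, 0.05% BSA; 6-point qHTS titration about 60 µM downward; luminescence read.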
Luc counter: blocks Kinase-Glo luciferase, a counter-screen artifact. actives 0.28% (n = 200,000). Kinase-Glo luciferase, ATP luminescence, 8 min. Q27757. Potency, µM (titrated, usually from 38.3 µM), for the others: at the top dose activity change, negative = inhibition, usual class: inhibitors; note: % is set by controls: 0 for no effect and ±100 for the full control effect; nearly all actives have a fitted effect of over 60% in size
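Recombinant Kinase-Glo luciferase, 10 uM ATP (linear range), luciferin; imidazole pH 7.2 / KCl / MgCl2 / Tween / BSA buffer; 8 min RT; luminescence.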
ELG1 genotox: induces genotoxicity in HEK293T cells with luciferase-tagged ELG1 | actives 1.3% (n = 330,000) | Potency, µM (top dose mostly 46 µM), inactives show at the top dose activity change, positive = activation, hits mostly activators | AID 504466 | HEK293T ELG1-luciferase reporter, luminescence, 16 h; note: % of control where 0% means no effect; nearly all actives have a fitted effect of over 60% in size
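Step 1: seed 2,000 HEK293T ELG1-luciferase cells per well. Step 2: add compound or DMSO, incubate 16 hr at 37 °C. Step 3: ONE-Glo, 30 min at room temperature, read luminescence.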
NPC1 promoter act: activates the NPC1 promoter | Huh7 NPC1 promoter luciferase reporter, 24 h | Potency, µM (doses to about 9.22 µM), for the others: at the highest dose activation, usual class: activators | actives 2.4% (n = 320,000); note: % of control where 0% means no effect; nearly all actives have a fitted effect of over 60% in size
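Readout is luciferase luminescence, reflecting NPC1 promoter activation in stably transfected Huh7 cells after 24 h compound exposure at 37 °C in reduced-serum medium with 10% FBS.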
SMN2 splice enh: increases expression of the SMN2 splice variant; actives 2.8% (n = 210,000); HEK293 SMN2-luciferase splicing reporter, luminescence, 30-36 h; Potency, µM (series often up to 46.1 µM), for the others: at the highest dose activity change, positive = activation, most hits filed as activators; note: % of control where 0% means no effect; nearly all actives have a fitted effect of over 55% in size
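qHTS luciferase splicing reporter: luminescence rises when SMN2 exon 7 is included in transfected HEK293 cells. Compound exposure lasted 30-36 h at 37C, with 4.5 mM final sodium butyrate as control, followed by a ONE-Glo read.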
Rab9 prom act: activates the Rab9 promoter | actives 2.8% (n = 320,000) | Potency, µM (highest dose often 9.22 µM), without a hit: top-dose activation, negative = inhibition, most hits filed as activators | AID 485297 | Huh7 Rab9 promoter-luciferase reporter, luminescence, 24 h; note: % of control where 0% means no effect; nearly all actives have a fitted effect of over 60% in size
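Huh7 cells stably carrying a Rab9 promoter-luciferase reporter, 1500 cells per well in OP-MEM I with 10% FBS, treated with compound 24 hours at 37C. Luciferase activity read by luminescence after 10 minutes with Amplite reagent.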
The depositor's hits bear a star; ? = inconclusive; · = no result given; [ ] = dose if it differs, or a comment. In the library only some 7.4% were active in any assay of this set; here they are far more common. Calls come from the whole dose curve; as a rule, active = well fitted curve in the direction sought with a large enough effect; inconclusive = small, poorly fitted or top-dose-only effect, or another doubt; inactive = no such curve, though single readings can be large; an effect the other way counts as inactive or inconclusive. Potency is the fitted concentration of half-maximal effect.

SMILES	FLuc counter	Luc counter	ELG1 genotox	NPC1 promoter act	SMN2 splice enh	Rab9 prom act
COc1cc(C=O)ccc1OCc1ccccc1Br	9.5µM*	-13%	?	?	?	?
CCCCn1c(N)c(N(CC(C)C)C(=O)C2CCN(S(=O)(=O)c3ccc(OCC)cc3)CC2)c(=O)[nH]c1=O	0%	·	-2%	-7%	·	-2%
O=C(NCCc1ccccc1)c1ccccc1NC(=O)C1CCCO1 (stereo not drawn)	?	1%	?	1.4µM*	3.5µM*	1.3µM*
COc1ccc(-c2nc3ccccc3n2Cc2ccccc2)cc1	?	7%	2%	-1%	-30%	5%
Cc1ccc2c(c1)NC(=O)CC(c1ccccc1)=N2	12µM*	-7%	13%	10%	?	?
CN(C)CC(O)Cn1c2ccc(Br)cc2c2cc(Br)ccc21 (stereo not drawn)	·	·	·	·	-108%	·
COc1ccc(C(C)=O)cc1CSc1nncn1-c1ccccc1	-1%	0%	-2%	-2%	3%	-5%
O=C(N/N=C/c1cccc2ccccc12)c1cc2ccccc2o1	?	·	0%	0%	·	1%
COc1ccc(C(=O)Cn2c(=N)n(C)c3ccccc32)cc1	8.5µM*	·	?	26%	·	?
O=C(c1ccc(-c2ccc([N+](=O)[O-])cc2)o1)N1CCCCC1	6.7µM*	-5%	?	4µM*	?	1µM*
Cc1ccc(OCC(=O)Nc2cc(-c3cccc(C)c3)nn2-c2ccccc2)cc1	-1%	·	·	·	·	·
O=C1NC(=O)/C(=C\c2ccc(Oc3cnccn3)cc2)S1	13µM*	0%	?	?	?	2.8µM*
CCOc1ccc(NC(=S)NC(=O)c2ccco2)cc1	11µM*	·	16%	2µM*	·	1.4µM*
CSc1ccccc1OCc1cc(C(=O)NCc2cccc(C)n2)no1	12µM*	·	?	2.8µM*	·	4µM*
O=C(CCSc1ccccn1)c1ccccc1	6µM*	-3%	-2%	-1%	3%	-2%
Cc1c(N=Nc2c(-c3ccc([N+](=O)[O-])cc3)[nH]n(C(N)=S)c2=O)cccc1[N+](=O)[O-]	?	-2%	-15%	-33%	-62%	-34%
Cc1nnc(NC(=O)c2ccc(S(=O)(=O)C(F)F)cc2)s1	5.4µM*	·	?	?	·	2.2µM*
COc1ccccc1OC(C)C(=O)N1CCN(CCc2ccccn2)CC1 (stereo not drawn)	0%	·	·	·	·	·
CC(=O)Nc1cccc(NC(=O)Cc2cccs2)c1	0%	·	-2%	0%	·	1%
C[C@@H](CNC1CCCCC1)OC(=O)c1ccccc1	·	1%[17.1 µM]	·	·	-16%[20.6 µM]	·
COc1c(C)cccc1C(=O)Nc1ccc(N2CCN(S(C)(=O)=O)CC2)cc1	15µM*	2%	?	4µM*	?	3.2µM*
Cc1cc(/C=C2/NC(=O)NC2=O)c(C)n1-c1ccccn1	21µM*	-4%	10%	17%	?	23%
COc1cccc(/C=N/Nc2ncccc2[N+](=O)[O-])c1OC	0.3µM*	·	0.29µM*	?	·	-5%
Nc1c(C(=O)Nc2ccc3c(c2)OCCO3)nnn1Cc1ccc(Cl)cc1	?	·	?	2.2µM*	·	0.89µM*
Cn1c(SCc2ccc(F)cc2)nnc1-c1ccccn1	?	-3%	?	4.5µM*	?	2.2µM*
SMILES	FLuc counter	Luc counter	ELG1 genotox	NPC1 promoter act	SMN2 splice enh	Rab9 prom act
CSc1nc2c(c(=O)[nH]1)C(c1cccc(Br)c1)CC(=O)N2 (stereo not drawn)	?	-1%	1%	2%	-6%	-2%
Cc1ccc(Cl)cc1NC(=O)N1CCC2(CC1)Oc1ccccc1C(=O)N2Cc1ccccc1F	-14%	·	·	·	3%	·
O=C(Nc1ccccc1F)Nc1ccccc1F	15µM*	-21%	26%	?	13µM*	2.5µM*
O=C(Nc1ccccc1)Nc1ccc(Cl)c(S(=O)(=O)N2CCOCC2)c1	?	-2%	-11%	-9%	-20%	-8%
CCc1ccc(NC(=O)c2ccc3nc(N)sc3c2)cc1	12µM*	-5%	?	?	?	?
Cc1ccc(N2CC(NC(=O)c3cccc(Cl)c3)CC2=O)cc1C (stereo not drawn)	5%	·	·	·	·	·
CCn1nc(C)c(Br)c1-c1nc(-c2ccc(C)cc2)no1	15µM*	·	0%	-5%	·	-3%
Cc1ccc(C)n1-c1cccc(C(=O)O)c1	1%	-4%	-3%	-3%	19%	-4%
Cc1c(Br)c([N+](=O)[O-])nn1C(C)C(=O)Nc1ccc2c(c1)OCO2 (stereo not drawn)	1%	-5%	0%	-6%	0%	-5%
CC1CCC(NC(=O)CSc2nnnn2C)CC1 (stereo not drawn)	-2%	·	2%	7%	·	2%
Cc1cccc(-c2cc3nc4c(c(N5CCOCC5)n3n2)CCCC4)c1	2.4µM*	-7%	?	?	-19%	?
O=C(Nc1cccc(F)c1)NC1CC2CCCC(C1)N2C1CC1 (stereo not drawn)	2%	-3%	2%	-1%	15%	3%
O=S(=O)(NCc1ccccn1)c1cc(C(F)(F)F)ccc1Cl	-3%	-1%	-1%	-3%	-5%	-2%
Cc1ccc(-c2ccc(SCC(=O)Nc3nonc3C)nn2)cc1	12µM*	-5%	?	?	6%	?
COC(=O)Cc1ccc(NC(=S)N2CCCC(CO)C2)cc1 (stereo not drawn)	0.85µM*	·	?	?	·	?
COc1cccc(Nc2nc3ccc(OC)cc3s2)c1	4.3µM*	-3%	?	?	20µM*	4.5µM*
COc1ccc(C(=O)/C=C/c2ccccc2)cc1	·	-26%	·	·	21%	·
O=C(Nc1cc(C(F)(F)F)ccc1Cl)c1noc2c1CCCCC2	?	·	·	·	12%	·
CC1(C)[C@@H]2CC[C@@]1(C)C(=O)C2	·	1%	·	·	-7%	·
CCN(CC(=O)Nc1ccc(OC)cc1)C(=O)c1ccc2ccccc2c1	·	·	-1%	·	·	·
CCn1cc(/C=C(\NC(=O)c2ccccc2Cl)C(=O)NCCN2CCOCC2)c2ccccc21	17µM*	·	-3%	1%	·	-1%
COc1ccc2c(=O)c(C(=O)NCCc3ccccc3)c[nH]c2c1	17µM*	·	11%	?	·	?
Cn1cc(Cl)c(C(=O)Nc2nccs2)n1	-19%	·	24%	16%	·	22%
